# Screening results from PubChem BioAssay.
# Only some compounds are listed: those with a hit (about 2.2% of all), similar ones and a draw of the others.
# LDHA block – LDHA (human) enzyme inhibition | purified LDHA, NADH/diaphorase-resazurin fluorescence; hits give low values | activity change, % (values are at about 110 or 230 µM) | actives 0.15% (n = 480,000) | AID 1347041; in the data active means activity change below about -30%; inconclusive means mostly about -25% to -30%;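 further: plate controls were DMSO wells for no effect and wells without enzyme for full effect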
#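 Resorufin fluorescence (ex540/em590), read at 0 and 20 min after diaphorase/resazurin addition, reports the NADH left after a 5 min room-temperature reaction of 2 nM human LDH5 with 0.06 mM NADH and 0.2 mM pyruvate.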
# TGFb SMAD3 inh – blocks TGF-b signaling. HepG2 CAGA-GFP TGF-b/SMAD3 reporter, GFP fluorescence, 18 h; TGF-beta stimulated, 500 pg/mL final. Potency, µM (doses to about 46.1 µM), inactives show at the highest dose activity, negative = inhibition, actives largely listed as inhibitors. actives 1.2% (n = 410,000). AID 588855; further: potency means the concentration at half of the fitted maximal effect; on the % scale 0 is the no-effect control and ±100 the full control effect; nearly all actives have a fitted effect of over 65% in size
#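 Inhibition was scored as loss of TGF-beta-induced (500 pg/mL final, 18 hours, 37 degrees C) GFP in HEPG2 cells carrying a CAGA-GFP reporter, in DMEM with 1% FBS. Well GFP was summed per cell; Activity was normalised to unstimulated and stimulated DMSO wells, then concentration-response fitting.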
# ATXN viability – cell viability loss in ATXN counter-screen; Potency, µM (highest dose often 56.7 µM), most hits filed as cytotoxic; actives 0.49% (n = 400,000); AID 651635; S2 cells (HEK-293 line with an ATXN2-luciferase reporter) viability, CellTiter-Fluor protease fluorescence, 24 h; further: potency means the concentration at half of the fitted maximal effect; nearly all actives have a fitted effect of over 40% in size
# mIDH1 inhibitor – inhibitors of human mutant IDH1 R132H; O75874; IDH1-R132H enzyme, NADPH consumption, diaphorase/resazurin fluorescence; Potency, µM (series often up to 76.6 µM), inactives show at the top dose activity change, negative = inhibition, hits mostly inhibitors; actives 0.093% (n = 390,000); further: potency means the concentration at half of the fitted maximal effect; on the % scale 0 is the no-effect control and ±100 the full control effect; nearly all actives have a fitted effect of over 65% in size
# Target sequence (O75874 whole entry R132H, stated change not applied): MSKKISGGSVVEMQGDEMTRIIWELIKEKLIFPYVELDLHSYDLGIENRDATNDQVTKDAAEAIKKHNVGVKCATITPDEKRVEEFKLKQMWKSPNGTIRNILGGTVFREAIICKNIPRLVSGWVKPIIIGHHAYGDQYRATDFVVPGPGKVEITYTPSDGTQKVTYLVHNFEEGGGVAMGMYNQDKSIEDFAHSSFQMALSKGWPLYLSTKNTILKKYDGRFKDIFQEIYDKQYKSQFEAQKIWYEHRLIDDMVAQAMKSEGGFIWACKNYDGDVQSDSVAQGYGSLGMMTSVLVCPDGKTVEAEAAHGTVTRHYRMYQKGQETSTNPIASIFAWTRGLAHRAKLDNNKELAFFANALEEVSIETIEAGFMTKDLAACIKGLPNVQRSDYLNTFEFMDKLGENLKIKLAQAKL
#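 IDH1-R132H (0.5 ug/mL dispensed) in pH 7.5 Tris buffer was preincubated 30 min with compound, then given a substrate mix of 0.016 mM NADPH and 2 mM alpha-KG for 80 min at room temperature; remaining NADPH was read by diaphorase/resazurin fluorescence.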
# HepG2 viability – counter-screen for TGF-b inhibitors: cytotoxicity in HepG2 cells; HepG2 CAGA-GFP viability, ATP luminescence, 18 h; actives 0.76% (n = 410,000); Potency, µM (highest dose often 46.1 µM), inactives show at the top dose activity change, negative = cytotoxicity, hits mostly cytotoxic; AID 588856; further: potency means the concentration at half of the fitted maximal effect
#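 HepG2 CAGA-GFP cells (1000/well, DMEM with 1% FBS) received compound, then TGF-beta at 500 pg/mL final, and were incubated 18 hours at 37 degrees C. Viability was read by CellTiter-Glo luminescence. Media-only wells were set as complete cell-killing and DMSO as no toxicity.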
# ATXN2 expr inh – ATXN2 expression inhibition; Potency, µM (titrated, usually from 57 µM), inactives show top-dose activity change, negative = inhibition, most hits filed as inhibitors; actives 0.72% (n = 360,000); HEK-293 ATXN2-luciferase reporter, luminescence, 24 h; further: potency means the concentration at half of the fitted maximal effect; on the % scale 0 is the no-effect control and ±100 the full control effect; nearly all actives have a fitted effect of over 55% in size
#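 qHTS (up to 57 uM final) was run with 24 h compound exposure of reporter cells at 37 °C. Each well was multiplexed: SteadyGlo luminescence measured ATXN2-luciferase expression after a fluorogenic Gly-Phe-AFC viability readout (25 uM final).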
# Resorufin autofl – interferes with resorufin fluorescence in IDH1 counter-screen | Resorufin detection reagent fluorescence interference, cell-free | 750 tested, under 10 active | inhibition of signal, % at 51.2 µM | shares compounds with mIDH1 inhibitor;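 further: 0% = wells with normal resorufin and full inhibition = wells lacking resorufin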
# WT IDH1 inh – selectivity of mutant IDH1 inhibitors: human wild-type IDH1 | shares compounds with mIDH1 inhibitor | WT IDH1 enzyme, NADPH diaphorase/resazurin fluorescence | Potency, µM (series often up to 115 µM), inactives show at the top dose activity change, negative = inhibition, usual class: inhibitors | actives 9% (n = 750);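 further: potency means the concentration at half of the fitted maximal effect; 0% = full WT IDH1 enzyme control and full inhibition = no enzyme wells; nearly all actives have a fitted effect of over 55% in size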
# Target sequence (O75874 whole entry, looked up): as the sequence (O75874 whole entry R132H, stated change not applied) above, with H132R counted along it
# IDH1 R132H conf – confirmation of human mutant IDH1 inhibitors. shares compounds with mIDH1 inhibitor. IDH1 R132H enzyme, NADPH diaphorase/resazurin fluorescence. Potency, µM (titrated, usually from 76.6 µM), for inactives: at the highest dose activity change, negative = inhibition, usual class: inhibitors. actives 83% (n = 750). AID 624002; further: potency means the concentration at half of the fitted maximal effect; nearly all actives have a fitted effect of over 50% in size
# An asterisk follows results filed as active; i = inactive; ? = inconclusive; . = not tested or not shown; [ ] = remark or other dose. Unless noted, the call rests on the fitted dose curve; in most records, active means well fitted curve in the direction sought with a large enough effect; inconclusive means small, poorly fitted or top-dose-only effect, or another doubt; inactive means no such curve, though single readings can be large; an effect the other way counts as inactive or inconclusive.
SMILES,LDHA block,TGFb SMAD3 inh,ATXN viability,mIDH1 inhibitor,HepG2 viability,ATXN2 expr inh,Resorufin autofl,WT IDH1 inh,IDH1 R132H conf
O=C1/C(=C\c2ccc(Cl)c(Cl)c2)CN(C(=O)CCN2CCOCC2)C/C1=C/c1ccc(Cl)c(Cl)c1,-5,2.8µM*,6.7µM*,?,16µM*,6.7µM*,-4,-4%,28µM*
OCCN(CCO)c1ccc(C(c2ccccc2Cl)c2ccc(N(CCO)CCO)cc2Cl)c(Cl)c1,3,-24%,.,18µM*,-105%,?,5,40µM*,13µM*
COc1ccc2ccccc2c1CN1CCCC(CO)C1 (configuration not stated),-7,0%,i,7%,-13%,-5%,.,.,.
CC(C)C[C@H]1CN([C@@H](Cc2ccc(O)cc2)CN2CCC[C@@H]2CN2C(=O)C(=O)NC[C@@H]2Cc2ccccc2)C(=O)C(=O)N1CC1CCCCC1,-7,?,?,45µM*,-4%,?,-4,-3%,14µM*
CCOc1c(O)ccc(C2NC(=O)NC(C)=C2C(=O)OC)c1[N+](=O)[O-] (configuration not stated),20,1%,i,0%,5%,3%,.,.,.
CCC(C)Nc1nc(N)c([N+](=O)[O-])c(Nc2cc(OC)ccc2OC)n1 (configuration not stated),0,?,?,?,16%,?,2,2%,28µM*
Cc1cc(NCCCn2ccnc2)n2nc(-c3ccc(Cl)cc3)cc2n1,0,-8%,i,8%,-21%,8%,.,.,.
CCCS(=O)(=O)NC(=O)C1(C)CCCN(C(=O)c2ccc(C(=O)OC)cc2)C1 (configuration not stated),-8,24%,i,.,0%,3%,.,.,.
O=C(c1ccccc1O)N(Cc1ccco1)Cc1ccco1,9,.,.,.,.,.,.,.,.
CCOc1cccc(C2c3c(-c4cc(C)ccc4O)n[nH]c3C(=O)N2Cc2ccco2)c1 (configuration not stated),10,?,.,32µM*,-105%,?,1,-2%,11µM*
COc1ccc(C2c3c(n(C)c4ccccc34)C(=O)N2CC(=O)Nc2c(C)cc(C)cc2C)cc1 (configuration not stated),3,?,.,?,-20%,.,-4,-10%,?
CCOc1ccc(N(CC(=O)NCc2cccnc2)S(=O)(=O)c2ccc(F)cc2)cc1,-4,-4%,?,2%,8%,4%,.,.,.
CC[C@]12c3[nH]c4cc(CCC(=O)N(C)C)ccc4c3CCN1C(=O)[C@@H](CC(=O)NC/C=C(\C)CCC=C(C)C)C[C@@H]2C(=O)N1CCN(C(=O)c2ccco2)CC1,-11,?,?,?,-46%,?,-11,-7%,32µM*
CCC(CC)C(=O)Nc1c2c(nn1-c1ccc(OC)cc1)CS(=O)(=O)C2,3,28%,i,1%,-1%,-1%,.,.,.
Cc1ccc2c(c1)[C@H]1[C@H](CO2)[C@H](c2ccccc2)[C@]2(C)C(=O)Nc3ccc(F)cc3C(=O)N12,1,-20%,?,6%,-27%,?,.,.,.
COc1ccc(-c2n[nH]c3c2C(c2ccc(OC)c(OC)c2)N(c2ccccc2)C3=O)cc1 (configuration not stated),1,3%,i,?,-1%,3%,10,2%,20µM*
CC(=O)N1CCc2c(sc3c2c(=O)n(-c2ccccc2)c(=O)n3Cc2cccc(C(F)(F)F)c2)C1,2,?,i,22µM*,-61%,?,-12,7.9µM*,11µM*
O=C(NC(=O)c1ccccc1)Nc1ccc(-c2cc(C(F)(F)F)nn2-c2ccccc2)cc1,1,8%,i,.,13%,9%,.,.,.
Cc1ccccc1Cn1c(=N)n(CC(O)c2ccco2)c2ccccc21 (configuration not stated),-2,-4%,?,3%,-52%,?,.,.,.
O=C(NC1CCCc2c1cnn2-c1cc(F)cc(F)c1)c1cc[n+]([O-])cc1 (configuration not stated),-1,0%,i,0%,-1%,7%,.,.,.
CCN(CC)S(=O)(=O)c1ccc(N/N=C/c2ccc(O)cc2)nc1,5,-6%,i,0%,-22%,4%,.,.,.
COc1ccccc1CNC(=O)c1ccncc1,-1,18%,i,0%,-2%,6%,.,.,.
CCOC(=O)C1=C(C)OC2(O)c3ccccc3C(=O)C12O (configuration not stated),3,-15%,i,?,-2%,.,3,24%,?
CCCN1C(=O)c2[nH]nc(-c3cc(Cl)c(C)cc3O)c2C1c1ccc(O)c(OC)c1 (configuration not stated),-1,?,i,26µM*,3%,14%,11,?,28µM*
COc1cc2ncc(C(=O)c3ccc(C)cc3)c(N3CCCCC3)c2cc1OC,1,?,?,?,-11%,-28%,-8,-11%,14µM*
SMILES,LDHA block,TGFb SMAD3 inh,ATXN viability,mIDH1 inhibitor,HepG2 viability,ATXN2 expr inh,Resorufin autofl,WT IDH1 inh,IDH1 R132H conf
Cn1c2ccccc2c(=O)c2c(=O)n(-c3ccccc3)c(C3CCCCC3)nc21,-6,-21%,i,12µM*,-19%,2%,-2,25µM*,4.5µM*
O=C(NCC(c1cccnc1)N1CCN(c2ccccc2)CC1)C1CCCCC1 (configuration not stated),0,-13%,i,-1%,-3%,-1%,.,.,.
COC(=O)c1ccccc1NC(=O)Nc1nnc(N2CCC(C)CC2)s1,-8,5%,?,-20%,10%,3%,.,.,.
CCc1nc(SCC(=O)N2CC(=O)Nc3ccccc32)c2c(C)c(C)sc2n1,-7,-2%,i,?,-16%,-13%,7,2%,32µM*
Cc1cccc(NC(=O)COc2ccc(/C=C\c3[nH]c(=O)[nH]c(=O)c3[N+](=O)[O-])cc2)c1,?,12%,i,52µM*,12%,1%,11,?,32µM*
Nc1ccc2[nH]ccc2c1,-23,.,.,.,.,.,.,.,.
COc1cccc(C(C(=O)NC2CCCCC2)N(C(=O)c2cccs2)c2ccc3c(c2)OCO3)c1 (configuration not stated),-13,-15%,i,?,-23%,-8%,-1,-5%,-23%
